Assay outcomes: PubChem BioAssay, National Center for Advancing Translational Sciences (NCATS)
In the library only some 11% were active in any assay of this set; here they are far more common.
HPGD block = qHTS Assay for Inhibitors of HPGD (15-Hydroxyprostaglandin Dehydrogenase); Potency, µM, actives largely listed as inhibitors; purified HPGD, NADH fluorescence kinetic, PGE2 substrate; AID 894, 2007; 4.3% of 150,000 active; 15-hydroxyprostaglandin dehydrogenase [NAD(+)] (Homo sapiens), P15428
Target sequence (P15428 whole entry, looked up): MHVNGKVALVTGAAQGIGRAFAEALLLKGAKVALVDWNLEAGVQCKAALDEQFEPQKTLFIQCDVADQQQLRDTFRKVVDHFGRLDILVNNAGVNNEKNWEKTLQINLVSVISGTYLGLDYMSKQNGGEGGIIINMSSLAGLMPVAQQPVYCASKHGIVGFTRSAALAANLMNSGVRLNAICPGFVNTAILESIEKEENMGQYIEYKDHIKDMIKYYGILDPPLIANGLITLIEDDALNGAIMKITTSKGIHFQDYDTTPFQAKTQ
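20 nM HPGD preincubated 15 min at room temperature with compound in 50 mM Tris-HCl pH 8, 0.01% Tween 20. Started with 1 mM NAD+ and 30 uM prostaglandin E2; NADH fluorescence (360/450 nm) read 5 times over 30-s intervals, last minus first.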
PNC inhibitor = High Content Assay for Compounds that inhibit the Assembly of the Perinucleolar Compartment; PC3M PTB-GFP, PNC prevalence imaging, 16 h; stronger effect = lower value; activity change (PNC), negative = inhibition, % at 10 µM; 3.1% of 140,000 active; AID 2417, 2010;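 active = readout at or below -70, meaning at least 70% loss of cells showing the perinucleolar compartment, a nuclear body marking cancer cells; inconclusive = readout between -30 and a set limit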
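Read-out is percentage of cells bearing a perinucleolar compartment, from automated 20x imaging of fixed, Hoechst-stained PC3M PTB-GFP cells. Cells were seeded 4 h, then exposed 16 h to compound (23 nl of library stock) in duplicate plates.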
IMPase inh = qHTS Assay for Identifying the Cell-Membrane Permeable IMPase Inhibitors | inhibition (IP1 accumulation), % at 46.1 µM | AID 901, 2007 | CHO-M1 cells, IP1 accumulation, HTRF TR-FRET ratio | 120,000 tested, under 10 active; active = well fitted curve in the direction sought with a large enough effect in the signal ratio, not every such curve was filed as active; inconclusive = small, poorly fitted or top-dose-only effect, or a change in a side signal; inactive = no such curve, though single readings can be large or run the other way; the % refers to the signal ratio;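 also: cells stimulated with carbachol in lithium chloride buffer; higher means more IMPase inhibition seen as more IP1 and lower FRET ratio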
Target sequence (P97697 whole entry, looked up): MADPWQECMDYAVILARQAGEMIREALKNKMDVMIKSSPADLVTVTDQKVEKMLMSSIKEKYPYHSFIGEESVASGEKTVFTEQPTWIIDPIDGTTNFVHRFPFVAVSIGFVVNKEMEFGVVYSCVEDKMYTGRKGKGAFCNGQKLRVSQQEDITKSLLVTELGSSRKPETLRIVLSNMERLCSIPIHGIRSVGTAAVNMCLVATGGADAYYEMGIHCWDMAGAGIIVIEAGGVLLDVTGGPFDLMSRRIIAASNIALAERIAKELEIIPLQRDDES
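CHO-M1, 2000 cells/well, cultured 16–30 h; cpd up to 46 uM; carbachol (50 uM solution, stimulation buffer w/ 50 mM LiCl, pH 7.4), 30 min 37C; IP-One TR-FRET, 10 min RT; Ex 320/Em 665, 620; Hill-fit AC50.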
IMPase Li inh = qHTS Assay for Identifying the Cell-Membrane Permeable IMPase Inhibitors: Potentiation with Lithium; 0.35% of 210,000 active; CHO-M1 cells, IP1 TR-FRET (IP-One), carbachol + lithium; Potency, µM (series often up to 59.4 µM), most hits filed as inhibitors; active = well fitted inhibition curve with a large enough effect; inconclusive = small, poorly fitted or top-dose-only effect; inactive = no such curve, though single readings can be large or run the other way;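 also: IP1 builds up when IMPase is blocked and the TR-FRET signal falls; nearly all actives have a fitted effect of over 50% in size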
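Readout is a homogeneous TR-FRET IP1 immunoassay (Ex 320, Em 665 and 620), where raised cytosolic IP1 lowers signal. Cells were CHO-M1 treated 30 min at 37C with test compounds plus a little lithium; AC50 values came from Hill-equation fitting.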
ALDH1A1 inh = qHTS Assay for Inhibitors of Aldehyde Dehydrogenase 1 (ALDH1A1) | Aldehyde dehydrogenase 1A1 (Homo sapiens), P00352 | Purified ALDH1A1, NADH fluorescence, propionaldehyde substrate | Potency, µM (series often up to 75.3 µM), hits mostly inhibitors | 7.3% of 220,000 active
Of the large screens only hits and unclear results are named; the others gave an inactive call. Unless noted, calls follow the shape of the dose curve; as a rule, active = well fitted inhibition curve with a large enough effect (not every such curve was filed as active); inconclusive = small, poorly fitted or top-dose-only effect, or another doubt; inactive = no such curve, though single readings can be large or run the other way.

COC(=O)NC(c1ccccc1)[C@@]1(C(=O)OC)CCCC1=O (some centres not stated)	none (no result: HPGD block, PNC inhibitor, IMPase inh, IMPase Li inh)
Cc1ccnc(NC2(C(F)(F)F)N=C(c3ccccc3)NC2=O)c1 (configuration not stated)	none
COc1ccc(N(C(=O)CNC(=O)c2ccco2)C(C(=O)NC2CCCCC2)c2ccco2)cc1 (configuration not stated)	PNC inhibitor -126.9
CCCCCCCCCCCCC/C=C/[C@@H](O)[C@H](CO)NCCCCCCCC	none (no result: PNC inhibitor, IMPase inh)
CC(=O)c1ccc(N2CCN(C(=O)COc3ccc(F)cc3)CC2)c(F)c1	ALDH1A1 inh inconclusive
Cn1c2c(c(=O)n(C)c1=O)C(C(F)(F)F)(C(F)(F)F)N=C(c1ccc(Cl)cc1)N2	none
Cc1noc(C)c1-c1nc(N(C)C)c2ccccc2n1	ALDH1A1 inh inconclusive (no result: HPGD block, PNC inhibitor, IMPase inh)
O=C(Nc1ccc(S(=O)(=O)NCC2CCCO2)cc1)c1ccccc1 (configuration not stated)	none (no result: HPGD block, PNC inhibitor, IMPase inh)
CCOC(=O)CNC(=O)CSc1nnc(SCC(=O)NCC(=O)OCC)s1	HPGD block inconclusive, ALDH1A1 inh 0.25µM
CCn1c(SCC(=O)Nc2nonc2C)nnc1-c1ccco1	HPGD block inconclusive, ALDH1A1 inh 14.1µM
CC(=O)c1cccc(NC(=O)COC(=O)c2cccs2)c1	ALDH1A1 inh 14µM (no result: HPGD block, PNC inhibitor, IMPase inh)
O=C(NCCOc1ccccc1)O[C@@H]1C(=O)c2cc(Br)ccc2O[C@H]1c1ccc2c(c1)OCO2	none (no result: PNC inhibitor, IMPase inh)
Cc1nc(C)n(CC(O)COc2ccc(C(=O)c3ccccc3)cc2)n1 (configuration not stated)	PNC inhibitor -95
CC(C)(C)c1ccc(/C=N/Nc2ccc(C(=O)O)cc2)cc1	HPGD block 14µM (no result: IMPase inh)
C=CCNC(=O)c1cc(Cl)ccc1Cl	HPGD block 20µM
Cc1ccc(O)c(C2=NOC(O)(C(F)(F)C(F)F)C2)c1 (configuration not stated)	HPGD block 5.01µM, PNC inhibitor inconclusive
Cc1ccc(C)c(/C(O)=C2\C(=O)C(=O)N(CCCn3ccnc3)C2c2ccncc2)c1 (configuration not stated)	HPGD block 28µM, ALDH1A1 inh inconclusive
CCn1c(C(=O)N2CCc3ccccc3C2)cc2sccc21	HPGD block 3.16µM
COC1C=CC23c4cc5c(cc4CN(CC2O)C3C1)OCO5 (configuration not stated)	none (no result: PNC inhibitor, IMPase inh)
CC(C)NC(=O)N1CC[C@@]2(CCCN(C(=O)c3cnccn3)C2)C1	none (no result: PNC inhibitor, IMPase inh)
O=C(NCc1ccco1)C1CCN(c2nc3ccccc3n2Cc2ccccc2F)CC1	PNC inhibitor inconclusive, ALDH1A1 inh 28.2µM
COC(=O)[C@@H]1C[C@H]1[C@@H](NC(=O)c1cccnc1)c1ccccc1	none (no result: PNC inhibitor, IMPase inh)
Cc1ccc(S(=O)(=O)Nc2cc(-c3nn(C)c(=O)c4ccccc34)ccc2N2CCOCC2)cc1	HPGD block inconclusive, PNC inhibitor inconclusive, ALDH1A1 inh 22µM
CCOc1ccc(CC(=O)C2=C(N3CCOCC3)CC(C)(C)CC2=O)cc1OCC	ALDH1A1 inh 40µM (no result: HPGD block, PNC inhibitor, IMPase inh)
CCOc1cc(C2C(C(=O)c3ccc(C)o3)=C(O)C(=O)N2CCc2ccccc2)ccc1O (configuration not stated)	none
O=C(CCN1C(=O)/C(=C/C=C/c2ccccc2)SC1=S)Nc1cccnc1	PNC inhibitor -108 (no result: IMPase inh)
CN1CCN(C(=S)c2ccc(Cl)cc2)CC1	none
CC(C)CC(=O)N1CCN(c2ccc([N+](=O)[O-])cc2Cl)CC1	ALDH1A1 inh 32µM (no result: IMPase inh)
CC(=O)c1cc(F)c(N2CCN(C(=O)COc3ccc(F)cc3)CC2)cc1C	PNC inhibitor -100.0, ALDH1A1 inh inconclusive
CCC(CO)NCc1ccc(Br)cc1 (configuration not stated)	none (no result: HPGD block, PNC inhibitor, IMPase inh)
S=C(Nc1ccc2c(c1)OCCO2)Nc1ccc2c(c1)OCO2	ALDH1A1 inh 22µM (no result: HPGD block, PNC inhibitor, IMPase inh)
CC1CCCN(C(c2cccs2)c2nnnn2Cc2ccccc2)C1 (configuration not stated)	ALDH1A1 inh 3.2µM
CCCCc1ccc(C2C(C#N)=C(N)SC(N)=C2C#N)s1	HPGD block 14µM, IMPase inh inconclusive, ALDH1A1 inh inconclusive
COc1ccc(-c2n[nH]c(C)c2-c2cnn(-c3ccccc3)c2)c(O)c1	IMPase inh inconclusive, ALDH1A1 inh 7.9µM
Cc1c(NN=C(C#N)C#N)c(=O)n(-c2ccccc2)n1C	ALDH1A1 inh 3.5µM (no result: HPGD block, PNC inhibitor, IMPase inh)
Cc1ccccc1-n1c(-c2csc(C)c2C)n[nH]c1=S	ALDH1A1 inh inconclusive (no result: IMPase inh)
CCCC(=O)c1ccc(N2CCCCCC2)c(F)c1	HPGD block 16µM, ALDH1A1 inh inconclusive
COC(=O)c1ccc(C2C(C(=O)OC(C)C)=C(C)N=C3SCCC(=O)N32)cc1 (configuration not stated)	PNC inhibitor -90
CN/S(=N/S(=O)(=O)c1ccccc1)c1ccc(C)cc1 (configuration not stated)	none
O=C(NCC(=O)N(Cc1ccco1)C(C(=O)NC1CCCCC1)c1cccnc1)c1ccco1 (configuration not stated)	none
COC(=O)[C@@]1(Cc2ccccc2)[C@H]2c3cc(C(=O)N4CCCC4)n(CCO)c3C[C@H]2CN1C(=O)c1ccccc1	none (no result: PNC inhibitor, IMPase inh)
Cc1ccc(CN2CCN(CCCc3ccccc3)CC2CCO)cc1 (configuration not stated)	ALDH1A1 inh 28µM (no result: HPGD block, PNC inhibitor, IMPase inh)
N#Cc1cccc(NC(=O)N2CC3(CCN(C(=O)c4ccco4)CC3)C2)c1	ALDH1A1 inh 9.46µM (no result: PNC inhibitor, IMPase inh)
CCc1ccc(OCC(=O)Nc2cc3oc4ccccc4c3cc2OC)c(Br)c1	none (no result: HPGD block, PNC inhibitor, IMPase Li inh, ALDH1A1 inh)
CCCC1=[N+](CC(=O)c2ccc(C)cc2)CCn2cccc21	none
COc1ccc(O[C@H]2C=C[C@@H](c3ccccc3)O[C@H]2COC(=O)CC/C(C)=N\OC[C@@H](C)[C@H](OCc2ccccc2)C(C)C)cc1	none (no result: HPGD block, PNC inhibitor, IMPase inh, IMPase Li inh)
Cc1nn(-c2ccccc2)c(=S)c2ccccc12	none (no result: IMPase inh)
COc1ccc(Nc2nc3ccccc3c3nnc(C)n23)cc1Cl	none (no result: HPGD block, PNC inhibitor, IMPase Li inh, ALDH1A1 inh)
